Reference: PubChem BioAssay (NCATS)
Results filed as inconclusive are left out. Calls of active or inactive are those of the source. Calls follow the shape of the dose curve; as a rule, active = well fitted cell-killing curve with a large enough effect; inconclusive = small, poorly fitted or top-dose-only effect, or effect the other way; inactive = no such curve, though single readings can be large or run the other way.

Legend:
[1] = Quantitative High-Throughput drug screen in 47 multiple myeloma cell lines against the NCATS MIPE library collection: KMS28PE_JCRB cell viability assay (AID 1918983); also: nearly all actives have a fitted effect of over 35% in size
In short: (§1)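 Inhibition of viability over 48 h was scored by ATP content (CellTiter-Glo) in 500-cell wells. Zero and full viability were defined by media-only and DMSO-only wells.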

[2] = Quantitative High-Throughput drug screen in 47 multiple myeloma cell lines against the NCATS MIPE library collection: L363_DSMZ cell viability assay (AID 1918984); also: nearly all actives have a fitted effect of over 40% in size
In short: as §1

[3] = Quantitative High-Throughput drug screen in 47 multiple myeloma cell lines against the NCATS MIPE library collection: KMS34_JCRB cell viability assay (AID 1918985); also: nearly all actives have a fitted effect of over 40% in size
In short: as §1

[4] = Quantitative High-Throughput drug screen in 47 multiple myeloma cell lines against the NCATS MIPE library collection: OCIMY7_PLB cell viability assay (AID 1918987); conditions: OCI-MY7 myeloma viability, CellTiter-Glo ATP, 48 h; viability (% of DMSO): at 45.8 µM (top of the series); also: nearly all actives have a fitted effect of over 65% in size
In short: as §1

[5] = Quantitative High-Throughput drug screen in 47 multiple myeloma cell lines against the NCATS MIPE library collection: OCIMY5_PLB cell viability assay (AID 1918988); also: nearly all actives have a fitted effect of over 65% in size
In short: as §1

[6] = Quantitative High-Throughput drug screen in 47 multiple myeloma cell lines against the NCATS MIPE library collection: OPM1_PLB cell viability assay (AID 1918989); also: nearly all actives have a fitted effect of over 40% in size
In short: as §1

[7] = Quantitative High-Throughput drug screen in 47 multiple myeloma cell lines against the NCATS MIPE library collection: SKMM1_PLB cell viability assay (AID 1919863); conditions: SKMM1 myeloma viability, CellTiter-Glo ATP, 48 h; viability: stronger effect = lower value; also: nearly all actives have a fitted effect of over 35% in size
In short: as §1

[8] = Quantitative High-Throughput drug screen in 47 multiple myeloma cell lines against the NCATS MIPE library collection: U266_ATCC cell viability assay (AID 1919864); also: nearly all actives have a fitted effect of over 35% in size
In short: as §1

[9] = Quantitative High-Throughput drug screen in 47 multiple myeloma cell lines against the NCATS MIPE library collection: XG6_PLB cell viability assay (AID 1919865); also: nearly all actives have a fitted effect of over 40% in size
In short: as §1

[10] = Quantitative High-Throughput drug screen in 47 multiple myeloma cell lines against the NCATS MIPE library collection: XG1_PLB cell viability assay (AID 1919866); also: nearly all actives have a fitted effect of over 35% in size
In short: as §1

[11] = Quantitative High-Throughput drug screen in 47 multiple myeloma cell lines against the NCATS MIPE library collection: VP6_DJ cell viability assay (AID 1919867); also: nearly all actives have a fitted effect of over 40% in size
In short: as §1

[12] = Quantitative High-Throughput drug screen in 47 multiple myeloma cell lines against the NCATS MIPE library collection: UTMC2_PLB cell viability assay (AID 1919868); conditions: CellTiter-Glo ATP luminescence, 48 h; viability (% of DMSO control): at 45.8 µM (top of the series); also: nearly all actives have a fitted effect of over 55% in size
In short: as §1

[13] = Quantitative High-Throughput drug screen in 47 multiple myeloma cell lines against the NCATS MIPE library collection: PE2_PLB cell viability assay (AID 1919869); also: nearly all actives have a fitted effect of over 35% in size
In short: as §1

[14] = Quantitative High-Throughput drug screen in 47 multiple myeloma cell lines against the NCATS MIPE library collection: PCM6_Riken cell viability assay (AID 1919870); also: nearly all actives have a fitted effect of over 30% in size
In short: as §1

[15] = Quantitative High-Throughput drug screen in 47 multiple myeloma cell lines against the NCATS MIPE library collection: RPMI8226_ATCC cell viability assay (AID 1919871); also: nearly all actives have a fitted effect of over 30% in size
In short: as §1

[16] = Quantitative High-Throughput drug screen in 47 multiple myeloma cell lines against the NCATS MIPE library collection: OPM2_DSMZ cell viability assay (AID 1919872); also: nearly all actives have a fitted effect of over 30% in size
In short: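 CellTiter-Glo ATP luminescence gave viability after 48 h compound treatment at 37C of 500 multiple myeloma cells per well. Normalisation used DMSO-only wells as 100% and media-only wells as 0% viability; primary qHTS of approved and investigational drugs.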

[17] = Quantitative High-Throughput drug screen in 47 multiple myeloma cell lines against the NCATS MIPE library collection: KMS11_JCRBsus cell viability assay (AID 1919873); also: nearly all actives have a fitted effect of over 50% in size
In short: as §1

[18] = Quantitative High-Throughput drug screen in 47 multiple myeloma cell lines against the NCATS MIPE library collection: KMS28BM_JCRB cell viability assay (AID 1919874); also: nearly all actives have a fitted effect of over 35% in size
In short: as §1

Measured: Potency
Potency is read from the fitted curve at half-maximal effect.

CC(C)N1[N]C(=C2C=c3cc(O)ccc3=N2)c2c(N)ncnc21
active: [1] 209 nM | [2] 59 nM | [3] 296 nM | [4] 743 nM | [5] 1180 nM | [6] 296 nM | [7] 118 nM | [8] 4180 nM | [9] 296 nM | [10] 93.5 nM | [11] 264 nM | [12] 187 nM | [13] 148 nM | [14] 1180 nM | [15] 41.8 nM | [16] 235 nM | [17] 105 nM | [18] 1320 nM

COC1=C2C[C@@H](C)C[C@H](OC)[C@@H](O)[C@@H](C)C=C(C)[C@H](OC(N)=O)[C@@H](OC)C=CC=C(C)C(=O)NC(=CC1=O)C2=O
active: [1] 132 nM | [2] 7430 nM | [3] 166 nM | [4] 74.3 nM | [5] 37.2 nM | [6] 418 nM | [7] 2090 nM | [8] 132 nM | [9] 332 nM | [10] 209 nM | [11] 132 nM | [12] 209 nM | [13] 296 nM | [14] 148 nM | [15] 105 nM | [16] 332 nM | [17] 83.3 nM | [18] 93.5 nM

Cn1cc(C2=C(c3c4n(c5ccccc35)CCC(CN)C4)C(=O)NC2=O)c2ccccc21 (stereo not given)
active: [1] 18700 nM | [2] 7430 nM | [3] 11800 nM | [4] 7430 nM | [5] 8330 nM | [7] 20900 nM | [8] 16600 nM | [9] 7430 nM | [10] 7430 nM | [11] 6620 nM | [13] 7430 nM | [14] 5260 nM | [15] 18700 nM | [16] 18700 nM | [17] 7430 nM | [18] 10500 nM

CC(=O)NCC(=O)N1[C@H]2CC[C@H]1c1cc(Nc3ncc(C(F)(F)F)c(NC4CCC4)n3)ccc12
active: [1] 4180 nM | [2] 935 nM | [3] 833 nM | [4] 93.5 nM | [5] 1180 nM | [7] 20900 nM | [8] 5900 nM | [9] 1180 nM | [10] 332 nM | [11] 833 nM | [12] 118 nM | [14] 1870 nM | [15] 5900 nM | [16] 1480 nM | [17] 66.2 nM | [18] 3320 nM

COc1cc(N2CCC(C(N)=O)CC2)ccc1Nc1nc(N)c(Cl)c(Nc2ccccc2S(=O)(=O)C(C)C)n1
active: [1] 743 nM | [2] 14.8 nM | [3] 2960 nM | [4] 209 nM | [5] 935 nM | [6] 5900 nM | [9] 93.5 nM | [11] 418 nM | [12] 132 nM | [13] 418 nM | [14] 833 nM | [18] 833 nM

O=C(C=Cc1ccc(CN(CCO)CCc2c[nH]c3ccccc23)cc1)NO
active: [1] 132 nM | [2] 59 nM | [3] 105 nM | [4] 83.3 nM | [5] 66.2 nM | [6] 66.2 nM | [7] 187 nM | [8] 264 nM | [9] 235 nM | [10] 166 nM | [11] 59 nM | [13] 166 nM | [14] 132 nM | [15] 235 nM | [18] 52.6 nM

CC(C=CC(=O)NO)=C[C@@H](C)C(=O)c1ccc(N(C)C)cc1
active: [1] 296 nM | [2] 132 nM | [3] 83.3 nM | [4] 148 nM | [5] 166 nM | [6] 332 nM | [7] 166 nM | [8] 209 nM | [9] 469 nM | [10] 332 nM | [11] 372 nM | [12] 235 nM | [13] 590 nM | [14] 469 nM | [15] 332 nM | [16] 833 nM | [17] 235 nM | [18] 187 nM

Oc1ccc(-c2ccc(-c3cc(Nc4cccc(CNC5CC5)c4)n[nH]3)cc2)c(O)c1
active: [1] 5260 nM | [2] 148 nM | [3] 4180 nM | [4] 4690 nM | [5] 1480 nM | [6] 1050 nM | [7] 5260 nM | [8] 5260 nM | [9] 418 nM | [10] 526 nM | [11] 743 nM | [12] 1320 nM | [15] 9350 nM | [17] 1320 nM | [18] 1320 nM

C=Cc1c(C)c2cc3nc(cc4[nH]c(cc5nc(cc1[nH]2)C(C)=C5CCC(=O)O)c(CCC(=O)OC)c4C)[C@@]1(C)C3=CC=C(C(=O)OC)[C@H]1C(=O)OC
active: [1] 743 nM | [2] 526 nM | [3] 743 nM | [4] 662 nM | [5] 41.8 nM | [6] 372 nM | [7] 743 nM | [8] 296 nM | [9] 33.2 nM | [10] 93.5 nM | [11] 118 nM | [12] 105 nM | [13] 209 nM | [15] 935 nM | [16] 1050 nM | [17] 9350 nM | [18] 418 nM
